# In PubChem BioAssay (EPA / NIEHS):
# The source made the active and inactive calls. The calls were made as follows: active = hit-call score of the fitted dose curve at least 0.9, where 1 is the maximum; inactive = score below 0.9.
# Assay: ATG_GRE_CIS: Attagene CIS-FACTORIAL HepG2 Assay for human Glucocorticoid Response Elements (GRE) (AID 2282947)
# Details: HepG2 GRE cis-reporter, Attagene multiplex mRNA; actives raise or lower the signal
# Procedure: ATG_CIS is a cell-based, multiplexed-readout assay that uses HepG2, a human liver cell line, with measurements taken at 24 hours after chemical dosing in a 24-well plate.ATG_GRE_CIS is one of 52 assay component(s) measured or calculated from the ATG_CIS assay. It is designed to make measurements of mRNA induction, a form of inducible reporter, as detected with fluorescence intensity signals by Reverse transcription polymerase chain reaction (RT-PCR) and Capillary electrophoresis technology.Data from the assay component ATG_GRE_CIS was analyzed into 1 assay endpoint. This assay endpoint, ATG_GRE_CIS, was analyzed with bidirectional fitting relative to DMSO as the negative control and baseline of activity. Using a type of inducible reporter, measures of mRNA for gain or loss-of-signal activity can be used to understand the reporter gene at the transcription factor-level as they relate to the gene NR3C1. Furthermore, this assay endpoint can be referred to as a primary readout, because this assay has produced multiple assay endpoints where this one serves a reporter gene function. To generalize the intended target to other relatable targets, this assay endpoint is annotated to the nuclear receptor intended target family, where the subfamily is steroidal.
# Human liver HepG2 cells are transiently transfected with multiple reporter transcription units (MRTUs) in 6-well plates using FuGene 6 reagent (Roche; 3 ml FuGene/1 mg DNA). The MRTU constructs are regulated by a cis-regulating element (promoter). […] A major difference between the CIS and TRANS system is that in CIS activities of endogenous TFs are measured, whereas the TRANS assay evaluates changes in activities of exogenous, chimeric NR-Gal4 proteins. […] At the end of 24 hour incubation, total RNA was isolated using TriZol reagent (Invitrogen). The isolated RNA is then reverse-transcribed using oligo(dT) primer and Mo-MLV reverse transcriptase (Invitrogen) with DNAse I (Ambion) treatment for 30 min. The one-tenth of the produced cDNA was amplified by PCR using Taq DNA polymerase (Invitrogen) and two reporter sequence-specific primers. The PCR products were fluorescently labeled by primer extension with 6-arboxyfluorescein (6-FAM) 5'-labeled reporter sequence-specific primer (2 min at 95 C, 20 s at 68 C and 10 min at 72 C) and these products were digested with 5U of HpaI (New England Biolabs) for 2h at 37 C. The fragments were purified using Qiaquick PCR columns (Qiagen), analyzed on an ABI 3130xL genetic analyzer (Applied Biosystems) with peak positions identified by using a set of X-rhodamine (ROX)-labeled MapMarker1000 molecular weight standards (BioVentures). The raw capillary electrophoresis data was processed using Attagraph software (Attagene).
SMILES,outcome,AC50
COc1ccc(CO)cc1,inactive,–
N#CCCCl,inactive,–
CC(C)(C)C(=O)CCl,inactive,–
CC(C)CCCCCCCOP(=O)(Oc1ccccc1)Oc1ccccc1,inactive,–
O=C(CCN1CC1)OCC(CO)(COC(=O)CCN1CC1)COC(=O)CCN1CC1,inactive,–
c1cc(OCC2CO2)ccc1Cc1ccc(OCC2CO2)cc1 (stereo not given),inactive,–
CCC1CCC(=O)O1 (stereo not given),inactive,–
S=c1[nH]c2ccccc2[nH]1,inactive,–
O=C(O)C(Br)Br,inactive,–
O=[N+]([O-])c1cc(C(F)(F)F)c(Cl)c([N+](=O)[O-])c1Cl,inactive,–
C=Cc1cccc(CCl)c1,–,100 µM (active)
COc1cc(OC)c(OC)cc1C=O,inactive,–
CCC(C)(C)O,inactive,–
N#CC(c1ccccc1)c1ccccc1,inactive,–
ClCC(Cl)Cl,inactive,–
CN(C)N,inactive,–
ClCCCCCCCl,inactive,–
CC(C)(c1cc(Cl)c(O)c(Cl)c1)c1cc(Cl)c(O)c(Cl)c1,inactive,–
N#CCCCCC#N,inactive,–
O=[N+]([O-])O.O=[N+]([O-])O.[Cd],inactive,–

SMILES,outcome,AC50
CC(O)CN(CC(C)O)CC(C)O (stereo not given),inactive,–
Cl/C=C\CCl,inactive,–
CC1CCC(=O)O1 (stereo not given),inactive,–
C=CC(=O)OCC(CC)CCCC (stereo not given),inactive,–
C=CC(=O)OCCO,inactive,–
CN1C[C@H](C(=O)N[C@]2(C)O[C@@]3(O)[C@@H]4CCCN4C(=O)[C@H](Cc4ccccc4)N3C2=O)C=C2c3cccc4[nH]cc(c34)C[C@H]21,inactive,–
CN(C)CCC#N,inactive,–
N#Cc1cccc(C#N)c1,inactive,–
CC(C)C#N,inactive,–
SCc1ccco1,inactive,–
CC(C)COP(=O)(OCC(C)C)OCC(C)C,inactive,–
CC(=O)C=Cc1ccccc1,inactive,–
C=COCCCl,inactive,–
CCOC(=O)N(C)N=O,inactive,–
C=CCc1ccc(OC(=O)Cc2ccccc2)c(OC)c1,inactive,–
CCCCOP(=O)(O)OCCCC,inactive,–
Oc1cc(Cl)ccc1Cl,inactive,–
CCC(=O)c1ccc(Cl)cc1,inactive,–
CC[N+](=O)[O-],inactive,–
[CH3][Sn]([Cl])([Cl])[Cl],inactive,–
